Inconclusive results are not listed. Unmarked numbers belong to inactive results. The call rests on the fitted dose curve; in most records, active means well fitted cell-killing curve with a large enough effect in the repeat runs; inconclusive means weak or mixed curves, or effect the other way; inactive means flat fitted curve, though single readings scatter. Positions of bridges follow the written chain, without caps; N, C: chain ends. Non-standard residues stand in square brackets, D forms with d. Residues, ends and D or L forms follow the SMILES beside them. hArg = N=C(N)NCCCC[C@H](N)C(=O)O; Mpa = O=C(O)CCS
Assay: qHTS assay to identify small molecule antagonists of the retinoid acid receptor (RAR) signaling pathway - cell viability counter screen (AID 1159551); further: nearly all actives have a fitted effect of over 35% in size
Settings: C3RL4 cells viability, ATP luminescence (CellTiter-Glo), 6 h; series mostly up to 92.4 µM; activity change, negative = cytotoxicity: at the top concentration
Excerpt: U.S. Tox21 Program National Center for Advancing Translational Sciences [NCATS] NIH Chemical Genomics Center [NCGC] U.S. Environmental Protection Agency [EPA] National Institutes of Environmental Health Sciences [NIEHS] National Toxicology Program [NTP] U.S. Food and Drug Administration [FDA] Tox21 Assay Overview: All-trans Retinoic acid (atRA) is the potent natural metabolite of retinol and plays an important role in normal embryonic development and maintenance of cellular phenotype in adult animals. atRA is the activating ligand for the retinoic acid receptors (RARs) which form heterodimers with retinoid X receptors (RXRs) on the retinoic acid response element (RARE). Through activation of the RAR/RXRs nuclear receptors, atRA regulates the transcription of a large number of protein-coding genes and regulatory RNAs. Intracellular levels of atRA are controlled by the retinol signaling pathway (RSP) that regulates the biosynthesis and catabolism of atRA to maintain physiological levels. Chemicals that interfere with the RSP can cause abnormal intracellular levels of atRA and therefore are potential developmental toxicants. To assess compounds for the potential adverse effect on embryonic development through interfering with retinol signaling, a cell-based RARE luciferase reporter gene assay was used. C3RL4 cell line (OARSA/CFSAN/FDA, Laurel, MD) was used to screen Tox21 10K compound library for identifying inhibitors of the RSP. Also cytotoxicity was assessed by determining the viability of cells based on the quantitation of ATP.
Tox21 Assay Protocol Summary: C3RL4 cells were seeded at 1,000/well in 4 uL of assay medium into white solid 1,536-well tissue culture plates (Greiner Bio-One North America Inc. Monroe, NC) using a Multidrop Combi (Thermo Scientific, Waltham, MA) dispenser. After incubation at 37 C and 5% CO2 for an overnight, 23 nL of compounds dissolved in DMSO, positive control or DMSO only were transferred by a Pintool station (Kalypsys, San Diego, CA). One ul of 1 uM (final concentration) of Retinol was added right after the compound addition by using a Flying Reagent Dispenser (FRD) (Aurora Discovery, San Diego, CA). After 6 hr incubation at 37 C and 5% CO2, 5 uL of CellTiter-Glo reagent (Promega Corporation, Madison, WI) was added to each assay plate using an FRD. Luminescence was quantified on a ViewLux plate reader (PerkinElmer, Waltham, MA) after 30 min incubation at room temperature.
On the % scale 0 is the no-effect control and ±100 the full control effect.

SMILES	activity change, negative = cytotoxicity
CC1(C)Cc2cccc(N)c2O1	2.45%
O=C(CN1CCNCC1)NC1CCCCC1	-1.07% [at 42.5 µM]
CCCCSCCCC	3.31%
CCCCOCCOC(=O)COc1ccc(Cl)cc1Cl	2.56%
OCC1(CO)COCOC1	0.256%
CCC(C)C(=O)OCCc1ccccc1 (stereo not given)	1.48%
CCCCCc1cccc(=O)o1	0.152%
CO/N=C(/C(=O)N[C@@H]1C(=O)N2C(C(=O)[O-])=C(C[n+]3ccn4ncccc43)CS[C@H]12)c1nsc(N)n1	2.18% [at 42.5 µM]
c1ccc2c(CC3=NCCN3)cccc2c1	-0.148% [at 42.5 µM]
Cc1ccc(N)cc1S(=O)(=O)O	6.12%
C[C@@H](O)C(=O)O	2.83%
Cc1ncc([N+](=O)[O-])n1CC(C)O (stereo not given)	-1.37% [at 42.5 µM]
C/C(CC(C)C)=N\O	4.31%
CCNC(=O)NCc1cccc(Cl)c1	2.91% [at 42.5 µM]
CC(C)CCOC(=O)c1ccccc1	4.66%
CCC(C)OC(C)CC (stereo not given)	-1.3%
CC(CO)(CO)CO	-0.293%
O=[N+]([O-])c1c(Cl)cc(Cl)cc1Cl	-2.22%
C=C(C)C1CC=C(C)C(=O)C1 (stereo not given)	-0.242%
N#Cc1ccccc1O	0.222%

SMILES	activity change, negative = cytotoxicity
CC(C)OC(=O)OCOP(=O)(CO[C@H](C)Cn1cnc2c(N)ncnc21)OCOC(=O)OC(C)C	-0.683% [at 42.5 µM]
CC(=O)CC(=O)Nc1ccc(C)cc1C	2.96%
Cc1c(C(=O)c2c[nH]n(C)c2=O)ccc(S(C)(=O)=O)c1C1=NOCC1	0.607% [at 42.5 µM]
CCCCOC(=O)[C@H](C)O	0.644%
CN(C)CCCCl	-3.53%
CC(C)Nc1ccccc1	2.16%
CC(=O)Nc1ccc(OC(=O)c2ccccc2OC(C)=O)cc1	-4.27% [at 42.5 µM]
CC(=O)C(C)O (stereo not given)	3.01%
CC(C)[C@H]1CC[C@H](C)C[C@@H]1O	3.02%
CCC(=O)c1c(O)cc(O)cc1O	2.4% [at 42.5 µM]
CCCC(=O)OCCC(C)CCC=C(C)C (stereo not given)	-0.871%
CC1OCCC1=O (stereo not given)	-0.392%
C/C(=C1\CCOC(=O)S1)N(C=O)Cc1cnc(C)nc1N	-1.2% [at 42.5 µM]
NC(=O)[C@@H]1CSSCCC(=O)N[C@@H](CCCCN=C(N)N)C(=O)NCC(=O)N[C@@H](CC(=O)O)C(=O)N[C@@H](Cc2c[nH]c3ccccc23)C(=O)N2CCC[C@H]2C(=O)N1 ([Mpa][hArg]GDWPC-NH2; disulfide 1-7)	3.08% [at 42.5 µM]
CC1=NN(c2ccc(S(=O)(=O)O)cc2)C(=O)C1	4.57%
OC[C@@H](O)C(O)[C@@H](O)CO (stereo not given in full)	-3.42%
CCC(C)C(C)=O (stereo not given)	3.32%
O=C=NCC1CCCC(CN=C=O)C1 (stereo not given)	4.2%
Cc1ccccc1C(N)=O	3.35%
CCCCCCCCCCCCCCC(=O)NC(CO)CCCCCCCCCCCCCC (stereo not given)	3.88%

From PubChem BioAssay (Tox21)
